The text below walks through data of PubChem BioAssay (NCATS).

For assay [1], the target named is Calcium and integrin-binding protein 1 (Homo sapiens) (UniProt Q99828). Kind of assay: Primary qHTS for Identification of Calcium Integrin Binding Protein 1 (CIB1) Competitor (AID 1508620).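 Note: GST tagged CIB1 binding a fluorescein labelled alphaIIb integrin peptide tracer; top concentration of the series differs between compounds; % is set by controls: 0 for no effect and ±100 for the full control effect.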 The gist of the method:
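CIB1-GST (1 uM final) and compound incubated 15 min at room temperature before adding FITC-alphaIIb peptide tracer (100 nM final). Competition for binding read by fluorescence polarization (ex 480, em 540) after another 15 min at room temperature.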

Assay [2] deals with Rap guanine nucleotide exchange factor 3 (Homo sapiens) (UniProt O95398). Kind of assay: Confirmatory qHTS for agonist of cAMP-regulated guanine nucleotide exchange factor 3 (EPAC1) (AID 1645881).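 Note: EPAC1 catalysed release of BODIPY-GDP from Rap1B seen as fluorescence loss; 100% = effect of cAMP agonist control; nearly all actives have a fitted effect of over 75% in size.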 In general terms: In qHTS, concentration-response curves come from the screen itself.
Rap guanine nucleotide exchange factor 3 (Homo sapiens), sequence (O95398 whole entry, looked up): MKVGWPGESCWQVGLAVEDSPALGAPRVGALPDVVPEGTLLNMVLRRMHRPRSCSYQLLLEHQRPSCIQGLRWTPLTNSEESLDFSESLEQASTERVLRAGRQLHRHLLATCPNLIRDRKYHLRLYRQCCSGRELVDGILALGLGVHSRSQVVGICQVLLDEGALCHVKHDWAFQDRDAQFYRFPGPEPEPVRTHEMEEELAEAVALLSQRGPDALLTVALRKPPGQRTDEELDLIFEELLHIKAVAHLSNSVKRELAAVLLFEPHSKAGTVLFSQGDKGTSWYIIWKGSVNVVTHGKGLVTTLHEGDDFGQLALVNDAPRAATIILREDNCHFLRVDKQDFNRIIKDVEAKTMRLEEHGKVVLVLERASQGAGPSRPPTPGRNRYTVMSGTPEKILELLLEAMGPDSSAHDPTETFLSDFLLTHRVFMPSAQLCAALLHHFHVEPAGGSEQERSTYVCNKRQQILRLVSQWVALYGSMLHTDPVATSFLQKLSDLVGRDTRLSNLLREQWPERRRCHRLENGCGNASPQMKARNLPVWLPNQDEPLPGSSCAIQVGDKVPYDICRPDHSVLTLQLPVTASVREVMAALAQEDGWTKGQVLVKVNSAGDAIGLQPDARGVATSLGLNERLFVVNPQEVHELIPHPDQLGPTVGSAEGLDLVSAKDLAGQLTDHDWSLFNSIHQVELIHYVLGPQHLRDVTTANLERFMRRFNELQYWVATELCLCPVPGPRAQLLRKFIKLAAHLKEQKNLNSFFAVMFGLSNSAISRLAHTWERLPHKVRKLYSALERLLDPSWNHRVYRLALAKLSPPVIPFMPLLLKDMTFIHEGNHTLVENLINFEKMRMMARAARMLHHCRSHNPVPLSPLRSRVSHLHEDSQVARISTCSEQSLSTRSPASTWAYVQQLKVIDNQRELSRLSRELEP
The target in assay [3] is Rap guanine nucleotide exchange factor 4 (Homo sapiens) (UniProt Q8WZA2). As to the kind of experiment: Confirmatory qHTS for agonist of cAMP-regulated guanine nucleotide exchange factor 4 (EPAC2) (AID 1645884).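 Note: nucleotide exchange releases bodipy-GDP from Rap1 and this lowers its fluorescence; % is set by controls: 0 for no effect and ±100 for the full control effect; nearly all actives have a fitted effect of over 65% in size.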
Rap guanine nucleotide exchange factor 4 (Homo sapiens), sequence (Q8WZA2 whole entry, looked up): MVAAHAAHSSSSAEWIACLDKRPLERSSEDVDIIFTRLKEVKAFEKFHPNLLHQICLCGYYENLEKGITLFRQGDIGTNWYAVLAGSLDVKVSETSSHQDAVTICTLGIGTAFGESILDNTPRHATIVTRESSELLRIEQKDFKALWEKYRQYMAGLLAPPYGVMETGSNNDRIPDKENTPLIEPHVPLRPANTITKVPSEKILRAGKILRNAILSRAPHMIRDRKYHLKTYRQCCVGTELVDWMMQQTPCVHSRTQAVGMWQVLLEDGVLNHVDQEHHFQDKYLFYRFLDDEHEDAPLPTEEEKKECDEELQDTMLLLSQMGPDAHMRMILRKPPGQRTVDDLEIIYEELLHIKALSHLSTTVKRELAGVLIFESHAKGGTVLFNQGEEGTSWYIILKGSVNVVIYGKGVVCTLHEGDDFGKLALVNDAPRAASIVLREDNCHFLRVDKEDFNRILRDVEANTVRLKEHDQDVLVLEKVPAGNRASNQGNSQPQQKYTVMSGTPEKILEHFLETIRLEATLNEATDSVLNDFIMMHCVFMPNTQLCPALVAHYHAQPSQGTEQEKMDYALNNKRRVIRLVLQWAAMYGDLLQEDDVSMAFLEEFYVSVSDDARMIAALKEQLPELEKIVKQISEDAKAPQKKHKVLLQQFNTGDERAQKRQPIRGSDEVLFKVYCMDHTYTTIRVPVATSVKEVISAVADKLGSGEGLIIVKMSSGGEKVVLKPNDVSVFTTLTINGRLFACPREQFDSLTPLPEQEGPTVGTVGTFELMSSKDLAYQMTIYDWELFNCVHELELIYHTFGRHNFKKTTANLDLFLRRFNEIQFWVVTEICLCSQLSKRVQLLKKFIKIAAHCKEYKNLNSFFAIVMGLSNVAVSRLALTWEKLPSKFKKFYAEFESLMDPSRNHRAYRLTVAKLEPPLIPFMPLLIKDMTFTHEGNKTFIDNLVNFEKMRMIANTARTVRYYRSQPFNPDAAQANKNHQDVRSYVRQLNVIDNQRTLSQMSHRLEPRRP
Assay [4] is described as follows: Primary qHTS for inhibitors of La Crosse Virus (LACV) - induced cell death in SH-SY5Y cells (AID 1508616).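 Note: top concentration of the series differs between compounds; 0% = infected DMSO wells and 100% = uninfected DMSO wells; higher means more rescue of cells from virus-induced death.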 The gist of the method: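 SH-SY5Y cells (6000/well) plated 24 h, then given compounds by pin transfer and LACV at 0.01 MOI for 6 days at 37C. Viability measured by ATPLite luminescence, normalized to infected DMSO and uninfected DMSO.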
Assay [5] is described as follows: Primary qHTS for small molecule stabilizers of the endoplasmic reticulum resident proteome: Secreted ER Calcium Modulated Protein (SERCaMP) assay (AID 1508630). Note: % is set by controls: 0 for no effect and ±100 for the full control effect. An outline of the steps: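 GLuc-SERCaMP-expressing SH-SY5Y cells, pretreated 16 h with compound, are challenged with thapsigargin to empty ER calcium stores; after 4 h, coelenterazine is added directly to the medium and luminescence is imaged.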

Assay [6] can be described thus: A High-Content qHTS Against Drug Library for the Identification of Small Molecules that Inhibit DYT1 Early Onset Primary Dystonia-Associated Cell Pathology (AID 1645839; calls by dose curve; note: series mostly up to about 46 µM). The gist of the method:
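In this high-content image screen, delE TorsinA mislocalization in inducible Flp-In 293 cells is scored as %pathology, with cell count serving as the counterscreen. Compound exposure lasts 48 h under tetracycline induction in reduced-serum medium.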

For assay [7], the target named is Cytochrome P450 2D6 (Homo sapiens) (UniProt P10635). As to the kind of experiment: Cytochrome P450 family 2 subfamily D member 6 (CYP2D6) small molecule antagonists: luciferase biochemical (cell-free) qHTS assay (AID 1645840; active = well fitted curve in the direction sought with a large enough effect in the repeat runs; an effect the other way counts as inactive or inconclusive; note: nearly all actives have a fitted effect of over 55% in size; note: potency is the fitted concentration of half-maximal effect). An outline of the steps: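 P450-Glo luminescent screen: recombinant CYP2D6 enzyme–proluciferin substrate mix preincubated with compound 10 min at room temperature, then NADPH regeneration added for 1 h at room temperature. Detection reagent added for 20 min; luciferin light read as relative luminescence units.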
Cytochrome P450 2D6 (Homo sapiens), sequence (P10635 whole entry, looked up): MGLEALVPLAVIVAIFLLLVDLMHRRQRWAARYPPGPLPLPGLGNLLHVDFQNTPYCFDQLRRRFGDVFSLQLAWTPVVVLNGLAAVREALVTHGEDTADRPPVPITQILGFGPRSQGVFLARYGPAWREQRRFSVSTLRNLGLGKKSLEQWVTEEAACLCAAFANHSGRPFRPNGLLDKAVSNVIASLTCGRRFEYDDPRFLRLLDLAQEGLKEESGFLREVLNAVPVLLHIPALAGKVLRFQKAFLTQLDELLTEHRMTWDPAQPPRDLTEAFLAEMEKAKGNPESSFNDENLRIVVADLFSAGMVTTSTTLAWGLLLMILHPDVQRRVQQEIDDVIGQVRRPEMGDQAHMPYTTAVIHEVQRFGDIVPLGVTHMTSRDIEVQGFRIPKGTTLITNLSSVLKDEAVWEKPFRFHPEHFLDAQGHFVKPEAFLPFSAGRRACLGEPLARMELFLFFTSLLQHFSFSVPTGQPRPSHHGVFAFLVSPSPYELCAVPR

For assay [8], the target named is Cytochrome P450 2C9 (Homo sapiens) (UniProt P11712). Kind of assay: Cytochrome P450 family 2 subfamily C member 9 (CYP2C9) small molecule antagonists: luciferase biochemical (cell-free) qHTS assay (AID 1645842; active = well fitted curve in the direction sought with a large enough effect in the repeat runs; an effect the other way counts as inactive or inconclusive; note: nearly all actives have a fitted effect of over 55% in size; note: potency is the fitted concentration of half-maximal effect). An outline of the steps: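 Luminescence, after 20 min with luciferin detection reagent, reflected CYP2C9 turnover during a 1 h NADPH-driven reaction at 37C. Enzyme-substrate mix contained 0.4% bovine serum albumin and was preincubated with compound 10 min at room temperature.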
Cytochrome P450 2C9 (Homo sapiens), sequence (P11712 whole entry, looked up): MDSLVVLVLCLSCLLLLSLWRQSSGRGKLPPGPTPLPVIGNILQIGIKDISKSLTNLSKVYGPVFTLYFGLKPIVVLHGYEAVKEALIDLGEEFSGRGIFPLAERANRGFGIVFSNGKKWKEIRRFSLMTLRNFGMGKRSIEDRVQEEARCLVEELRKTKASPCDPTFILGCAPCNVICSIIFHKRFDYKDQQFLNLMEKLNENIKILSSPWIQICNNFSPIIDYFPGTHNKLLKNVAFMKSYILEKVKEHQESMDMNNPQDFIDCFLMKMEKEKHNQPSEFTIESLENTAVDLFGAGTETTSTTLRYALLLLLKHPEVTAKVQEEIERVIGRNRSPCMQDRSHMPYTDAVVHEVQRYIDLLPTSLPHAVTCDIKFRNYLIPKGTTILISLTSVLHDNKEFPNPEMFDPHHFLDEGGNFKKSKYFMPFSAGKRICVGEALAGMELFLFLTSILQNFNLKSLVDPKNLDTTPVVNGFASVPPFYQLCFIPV

The target in assay [9] is N-terminal Xaa-Pro-Lys N-methyltransferase 1 (Homo sapiens) (UniProt Q9BV86). As to the kind of experiment: Confirmatory qHTS for Inhibitors of N-terminal methyltransferase 1 (NTMT1): MTaseGlo Assay (AID 1645874).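 Note: luminescence from SAH made as NTMT1 methylates SPKRIA peptide using SAM; series mostly up to about 100 µM; 0% = DMSO control and -100% = no-enzyme control; nearly all actives have a fitted effect of over 65% in size.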 The gist of the method:
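Luminescent MTase-Glo read-out of SAH. 125 nM NTMT1, 100 uM SAM, 1 uM SPKRIA substrate, 30 min RT reaction after 15 min compound preincubation. Normalized to no-enzyme and DMSO controls; Hill fit.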

A short description of assay [10]: Primary qHTS for inhibitors of nuclear receptor binding SET domain protein 2 (NSD2) in an RCH-ACV wild type WT cells (2C) (AID 1645877). Note: nearly all actives have a fitted effect of over 70% in size. Note: potency is the fitted concentration of half-maximal effect.
Assay [11] is described as follows: Primary qHTS for inhibitors of nuclear receptor binding SET domain protein 2 (NSD2) in an isogenic RCH-ACV NSD2 p.E1099K mutant (9B) (AID 1645876). Note: nearly all actives have a fitted effect of over 70% in size. Note: potency is the fitted concentration of half-maximal effect.
The nature of assay [12]: Counterscreen qHTS for small molecule stabilizers of the endoplasmic reticulum resident proteome: GLuc-NoTag assay (AID 1508627).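 Note: SH-SY5Y cells given compound then 100 nM thapsigargin to empty ER calcium; series mostly up to about 76 µM; 0% = thapsigargin alone and -100% = DMSO vehicle control.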 The gist of the method: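 Luminescence of Gaussia luciferase secreted into the medium (coelenterazine, 0.07x final, unlysed cells) was the read-out. Human SH-SY5Y neuroblastoma cells constitutively secreting untagged GLuc received compound for 19 h, then 100 nM thapsigargin for 4 h.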
(In general: A counterscreen serves to expose hits that act by an unwanted route or on another target.)

Assay [13] can be described thus: Confirmatory qHTS for small molecule stabilizers of the endoplasmic reticulum resident proteome: Secreted ER Calcium Modulated Protein (SERCaMP) assay (AID 1508628). Note: nearly all actives have a fitted effect of over 40% in size. Note: potency is the fitted concentration of half-maximal effect. An outline of the steps:
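SH-SY5Y cells stably expressing GLuc-SERCaMP, treated 16 h with compound (primary 1.53, 7.67, 38.3 uM; confirmation 11 concentrations, up to 76.6 uM), then 100 nM thapsigargin for 4 h. Secreted Gaussia luciferase in medium read by coelenterazine luminescence.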

The nature of assay [14]: Cell Viability qHTS for small molecule stabilizers of the endoplasmic reticulum resident proteome (AID 1508629).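 Note: human SH-SY5Y neuroblastoma cells carrying the GLuc-SERCaMP reporter; compound exposure about 46 h in total before the viability read; % is set by controls: 0 for no effect and ±100 for the full control effect.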 Particulars: cell viability counter-screen, 100 nM thapsigargin for final 4 h.

SMILES strings stand for the structures. “And” between values parts separate entries of the source, which are not always exact repeats. Equal values may be shown once. Results filed as inconclusive are left out. Unmarked numbers belong to inactive results. The source made the active and inactive calls. Unless noted, calls come from the whole dose curve; as a rule, active = well fitted curve in the direction sought with a large enough effect; inconclusive = small, poorly fitted or top-dose-only effect, or another doubt; inactive = no such curve, though single readings can be large; an effect the other way counts as inactive or inconclusive.

Calcium and integrin-binding protein 1 (Homo sapiens), sequence (Q99828 whole entry, looked up): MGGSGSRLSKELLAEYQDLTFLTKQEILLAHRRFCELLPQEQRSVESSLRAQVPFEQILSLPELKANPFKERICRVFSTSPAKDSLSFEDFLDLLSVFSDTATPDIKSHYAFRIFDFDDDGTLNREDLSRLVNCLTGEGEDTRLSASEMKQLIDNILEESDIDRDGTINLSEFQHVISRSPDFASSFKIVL
N-terminal Xaa-Pro-Lys N-methyltransferase 1 (Homo sapiens), sequence (Q9BV86 whole entry, looked up): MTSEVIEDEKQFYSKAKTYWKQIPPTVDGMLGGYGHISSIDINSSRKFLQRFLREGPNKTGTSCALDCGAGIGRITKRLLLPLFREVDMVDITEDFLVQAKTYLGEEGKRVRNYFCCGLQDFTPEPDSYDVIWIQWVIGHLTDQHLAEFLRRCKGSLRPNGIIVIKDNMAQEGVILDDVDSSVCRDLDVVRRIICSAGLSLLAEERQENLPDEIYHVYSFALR

As to `CC1CC(OC(=O)C(O)c2ccccc2)CC(C)(C)C1` (configuration not stated), the Potency result in [1] was “inactive”. In addition, the compound was classed as inactive in assay [2] and in [3].
For `COc1ccc2nc(NC(=O)Nc3ccccc3)sc2c1`, the outcome in [4], in assay [5] and in assay [6] was inactive. Also, the Potency result in assay [1] and in [7] was “inactive” in each case. Also, the Potency in assay [8] is 13.8 µM (active).
On to `COc1cc(C)c(/C=C/C(C)=C/C=C/C(C)=C/C(=O)O)c(C)c1C`, for which the result in [5] and in [9] was inactive. Also, the Potency in [10] is 18.6 µM (active).
On to `CN(C)CCCSc1ccccc1NC(=O)/C=C/c1ccccc1`, for which the call in assay [4], in assay [5] and in assay [6] was inactive. For the same compound, the Potency result in assay [1], in [8], in assay [11] and in assay [10] was “inactive” in each case. The Potency in [7] was 0.347 µM (active).
In the case of `C[C@@](Cc1ccc(O)c(O)c1)(NN)C(=O)O`, the result in [12] was inactive. In addition, the Potency result in assay [13] and in [7] was “inactive” in each case. In assay [14], the max response was -4.61%.
Regarding `C[C@H]1O[C@@H](O[C@H]2[C@@H](O)C[C@H](O[C@H]3[C@@H](O)C[C@H](O[C@H]4CC[C@@]5(C)[C@H](CC[C@@H]6[C@@H]5C[C@@H](O)[C@]5(C)[C@@H](C7=CC(=O)OC7)CC[C@]65O)C4)O[C@@H]3C)O[C@@H]2C)C[C@H](O)[C@@H]1O`, the Potency entry in [1], in assay [7] and in assay [8] was “inactive” each time. The Potency in [11] was 40.9 nM (active) and 66.1 nM (active); in [10], 51.5 nM (active) and 118 nM (active).
In the case of `NC(=O)c1ccc[n+]([C@@H]2O[C@H](COP(=O)([O-])OP(=O)(O)OC[C@H]3O[C@@H](n4cnc5c(N)ncnc54)[C@H](O)[C@@H]3O)[C@@H](O)[C@H]2O)c1`, the result in [5] was inactive.
Turning to `CN(C)c1ccc(C(=C2C=CC(=[N+](C)C)C=C2)c2c(O)c(S(=O)(=O)[O-])cc3cc(S(=O)(=O)O)ccc23)cc1`, in assay [7], the Potency is 15.1 µM (active).
For `Cc1cc(-c2ccc(N=Nc3ccc4c(S(=O)(=O)O)cc(S(=O)(=O)O)c(N)c4c3O)c(C)c2)ccc1N=Nc1ccc2c(S(=O)(=O)O)cc(S(=O)(=O)O)c(N)c2c1O`, the Potency in assay [13] was 31.6 µM (active).
For `CCC(C)[C@@H](N)C(=O)O` (some centres not stated), the result in [5] was inactive.
Turning to `C=C1[C@H](CO)[C@@H](O)C[C@@H]1n1cnc2c(=O)[nH]c(N)nc21`, the Potency entry in assay [1], in assay [7], in assay [8], in assay [11] and in assay [10] was “inactive” each time.
For `C=C1CC[C@H](O)CC1=C/C=C1\CCC[C@]2(C)[C@@H]([C@H](C)/C=C/[C@H](C)C(C)C)CC[C@@H]12`, the Potency result in assay [1] and in assay [7] was “inactive” each time. The Potency in assay [8] was 16.9 µM (active); in assay [10] it was 20.5 µM (active).
For the compound `C/C(=C\C(=O)OCCCCCCCCC(=O)O)C[C@@H]1OC[C@H](C[C@@H]2O[C@H]2[C@@H](C)[C@H](C)O)[C@@H](O)[C@H]1O`, the Potency entry in [1] was “inactive”.
With `O=C(OCc1ccccc1)c1ccc(O)cc1`, the compound was called inactive in assay [4] and in [6]. For the same compound, in [1], the Potency result was “inactive”.
Turning to `N[C@H](CC(=O)O)C(=O)O`, the outcome in [5] was inactive.
